# Results: the supplement of paper PMC10127200
# Counter-ions that a name gives are not always drawn.
# Experiments:
# Experiment in all cases: Euclidean distance of Cell Painting phenotypic profile (signed KS, 77 features) to DMSO centroid (dimensionless distance); 5 or 10 uM (library dependent); higher = stronger phenotypic change vs DMSO (phenoactivity)
# Conditions in all cases: 48 h
# [1] = test system: 786-O
# In short: (§1)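 Library compounds were applied at 10 or 5 uM, depending on the library, with 0.1% DMSO final, for 48 h to five cancer lines and a healthy fibroblast line. After staining, cells were imaged confocally at 20X across 9 fields per well, and Harmony extracted 77 features, each scored as a signed Kolmogorov-Smirnov statistic against vehicle wells on the same plate. Phenoactivity is the Euclidean distance between each profile and the median vehicle profile, with profiles first plate-position corrected, correlation-weighted and averaged over replicates at the top dose.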
# [2] = test system: A549
# In short: as §1
# [3] = test system: DU145
# In short: as §1
# [4] = test system: FB
# In short: as §1
# [5] = test system: HEPG2
# In short: as §1
# [6] = test system: OVCAR4
# In short: as §1
Structure (SMILES),Euclidean distance [1],Euclidean distance [2],Euclidean distance [3],Euclidean distance [4],Euclidean distance [5],Euclidean distance [6]
CCC(Cc1c(I)cc(I)c(N)c1I)C(=O)O (stereo not drawn) [Iopanoic acid],0.512,0.937,0.812,1.22,0.765,0.713
C[S+]([O-])c1ccc(-c2nc(-c3ccc(F)cc3)c(-c3ccncc3)[nH]2)cc1 (stereo not drawn),1.84,0.978,1.1,1.03,2.4,1.33
Nc1cc(F)ccc1NC(=O)/C=C/c1cnn(C/C=C/c2ccccc2)c1,1.54,1.02,0.877,2.44,1.27,0.895
NCC(=O)Nc1ccc(-n2nc(C(F)(F)F)cc2-c2ccc3c(ccc4ccccc43)c2)cc1,1.57,1.4,0.783,1.33,1.34,1.38
N[C@@H](CC(=O)O)C(=O)O [L-aspartic Acid],1.2,1.3,0.701,0.809,0.455,1.44
Cc1ccccc1C(OCCN(C)C)c1ccccc1 (stereo not drawn) [Orphenadrine Citrate],1.08,0.794,1.23,0.881,2.08,1.07
CCCCCOc1ccc(-c2cc(-c3ccc(C(=O)N[C@H]4C[C@@H](O)[C@@H](O)NC(=O)[C@@H]5[C@@H](O)[C@@H](C)CN5C(=O)[C@H]([C@H](O)CC(N)=O)NC(=O)[C@H]([C@H](O)[C@@H](O)c5ccc(O)c(OS(=O)(=O)O)c5)NC(=O)[C@@H]5C[C@@H](O)CN5C(=O)[C@H]([C@@H](C)O)NC4=O)cc3)no2)cc1 [Micafungin Sodium],1.25,1.24,1.1,1.25,1.15,1.27
CN(CCOc1ccc(CC2SC(=O)NC2=O)cc1)c1ccccn1 (stereo not drawn) [Rosiglitazone HCl],1.13,1.65,1.31,1.07,2.06,1.27
Cc1cncc(CN2CCC(=C3c4ccc(Cl)cc4CCc4cccnc43)CC2)c1 [Rupatadine Fumarate],1.51,1.15,1.34,1.22,1.69,1.27
CS(=O)(=O)c1ccc([C@@H](O)[C@@H](CF)NC(=O)C(Cl)Cl)cc1 [Florfenicol],1.1,0.738,0.807,1.12,0.739,0.76
COc1ccnc2[nH]cc(C(=O)C(=O)N3CCN(C(=O)c4ccccc4)C[C@H]3C)c12,0.998,1.1,0.533,0.737,0.554,1.47
COC(=O)N[C@H](C(=O)N[C@@H](Cc1ccccc1)[C@@H](O)CN(Cc1ccc(-c2ccccn2)cc1)NC(=O)[C@@H](NC(=O)OC)C(C)(C)C)C(C)(C)C [Atazanavir Sulfate],1.01,0.58,0.637,0.614,0.837,1.55
COc1cc2nccc(Oc3ccc(NC(=O)Nc4cc(C)on4)c(Cl)c3)c2cc1OC [Tivozanib (AV-951)],2.03,2.81,1.83,2.67,2.21,2.39
O=C(/C=C/c1ccc(O)c(O)c1)c1ccc(O)cc1O [Butein],1.56,1.3,1.12,1.51,1.5,1.12
N#Cc1ccc2[nH]cc(CCCCN3CCN(c4ccc5oc(C(N)=O)cc5c4)CC3)c2c1 [Vilazodone HCl],2.53,2.23,1.66,1.66,2.24,1.77
CC1(COc2ccc3c(c2)ncn3-c2ccc3cccc(N4CCC(N)CC4)c3n2)COC1,3.62,3.9,3.27,3.75,3.6,3.78
COc1cc(Nc2c(C#N)cnc3cc(OCCCN4CCN(C)CC4)c(OC)cc23)c(Cl)cc1Cl [Bosutinib (SKI-606)],3.85,3.56,2.93,3.66,3.22,4.14
COc1ccc2c(c1)C(=O)N(CCc1ccc(S(=O)(=O)NC(=O)NC3CCCCC3)cc1)C(=O)C2(C)C [Gliquidone],1.02,0.773,1.03,1.06,3.11,0.973
Cc1ccc(=O)n(-c2ccccc2)c1 [Pirfenidone],1.25,0.718,1.64,0.845,0.297,1.38
CCCC(=O)O[C@]1(C(=O)CO)CC[C@H]2[C@@H]3CCC4=CC(=O)CC[C@]4(C)[C@H]3[C@@H](O)C[C@@]21C [Hydrocortisone butyrate],1.21,2.18,1.87,1.7,1.87,2.45
COC(=O)Nc1nc2cc(C(=O)c3cccs3)ccc2[nH]1 [Nocodazole],2.96,2.51,3.43,2.56,2.58,3.08
C[n+]1cc2c3c(ccc2c2ccc4cc5c(cc4c21)OCO5)OCO3 [Sanguinarine chloride],5.34,5,7.6,6.48,4.82,5.76
CO[C@@H]1[C@@H](O[C@@H]2O[C@H](C)[C@@H](O[C@H]3C[C@@](C)(O)[C@@H](O)[C@H](C)O3)[C@H](N(C)C)[C@H]2O)[C@@H](CC=O)C[C@@H](C)[C@@H](O[C@H]2CC[C@H](N(C)C)[C@@H](C)O2)/C=C/C=C/C[C@@H](C)OC(=O)C[C@H]1OC(C)=O [Acetylspiramycin (ASPM)],0.993,1.5,2.15,1.66,1.45,1.73
